Screening data as filed in PubChem.
TTR transcr act: TTR transcription activators in neuroblastoma reporter cells, primary screen, cell-based, luminescence, SH-SY5Y, TTR promoter Gaussia luciferase. 100% = recombinant luciferase protein wells. activation, % at 16.7 µM. hit rate 1.3% among 92,000;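 active = activation above the mean of all tested compounds plus 3 SD, cut at about 9.5% in these data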;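 note: cells exposed to compounds for one day before reading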
HuH7 TTR inh: TTR promoter reporter inhibitors in hepatoma cells, counter-screen for TTR transcription activator project, cell-based, luminescence, HuH7 hepatoma | shares compounds with TTR transcr act | HuH7 TTR promoter-Gaussia luciferase reporter | inhibition, % at 16.7 µM | hit rate 4% among 1,100;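 active = average inhibition above the solvent-only control wells' mean plus 3 SD, cut at about 15% in these data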;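 note: inhibitors lower well luminescence so higher value means more inhibition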
TTR act confirm: TTR transcription activators, retest, confirmation, cell-based, luminescence, SH-SY5Y, triplicate; shares compounds with TTR transcr act; SHSY5Y TTR promoter Gaussia luciferase; 100% = purified Lucia enzyme wells, no cells; activation, % at 16.7 µM; 1,100 tested, under 10 active; AID 1117280, 2014;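 active = mean activation above a set limit taken from the earlier primary screen, cut at about 11% in these data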
Each line names hits and unclear results; the compound was inactive in the other large screens (follow-up assays come after a bar, where shown). The full list was thinned out, with hits kept by preference.

C[C@H]1[C@@H](OC(=O)Nc2ccc(Cl)cc2)CC[C@@]23CCCN2C(=O)CCC[C@@H]13	none
O=C(NCCc1c[nH]c2ccccc12)OCc1cn(Cc2ccccc2F)nn1	none
CN(C)c1nc(N(C)C)nc(N(C#N)Cc2ccc(Cl)cc2)n1	none
Cc1ccccc1OCCCSc1nc2ccccc2[nH]1	TTR transcr act 31 | HuH7 TTR inh inactive | TTR act confirm inactive
O=C1[C@H]2[C@@H](/C=C/c3ccccc3)N3C(=O)CN(CC4CC4)C(=O)[C@@]3(Cc3ccccc3)[C@H]2C(=O)N1c1ccccc1	none
Cc1ccc(CN2CCCCC(NC(=O)c3ccc(C)cc3)C2=O)cc1 (stereo unspecified)	none
COCC(=O)Nc1nnc(-c2cccs2)s1	none
CCOC(=O)c1[nH]c2ccc(F)cc2c1NC(=O)Nc1ccccc1OC	TTR transcr act 15 | HuH7 TTR inh inactive | TTR act confirm inactive
CCOC(=O)CCCNC(=O)OCCCN1CCC2(CCC(c3ccccc3)CC2)C1=O (stereo unspecified)	none
O=C(NCCc1ccc2c(c1)OCO2)c1cc(-c2ccccc2)c(N2CCOCC2)s1	none
O=C1CCCc2c1nc(-c1ccc([N+](=O)[O-])cc1)n2O	TTR transcr act 12 | HuH7 TTR inh inactive | TTR act confirm inactive
CCN1C(=O)[C@@H]2[C@@H](c3ccc(SC4CCCCC4)cc3)N3CCC[C@@]3(C(=O)OC)[C@@H]2C1=O	TTR transcr act 11 | HuH7 TTR inh inactive | TTR act confirm inactive
CCc1ccc(/C=C/C(=O)NC2=NCCS2)cc1	none
CC(CCN1C(N(C)C)=NC[C@@H]1C)c1ccccc1 (stereo partly specified)	none
C[C@@H]1CN([C@@H](C)CO)C(=O)CCCn2cc(nn2)CO[C@H]1CN(C)C(=O)Nc1ccc(-c2cccs2)cc1	none
COc1ccc(-c2cc3ccccc3n2CC(O)Cn2nc(C)cc2C)cc1 (stereo unspecified)	none
C[C@H]1[C@H](c2ccccc2)Oc2cccc(NCCc3ccccc3)c2S(=O)(=O)N1Cc1cccc(F)c1	none
O=C(NCCc1nc2ccccc2n1CCOc1cc(F)ccc1F)C1CCCCC1	none
CCOc1ccc(N2C(=O)CC(NCCc3ccncc3)C2=O)cc1 (stereo unspecified)	none
CCOC(=O)[C@]12CCCC=C1N(CCCOC)C(=O)[C@@H]2CC(=O)N1CCC(c2ccccc2)CC1	none
COc1ccc(-c2noc3c2-c2nc(C(C)C)sc2CC3)cc1	none
CCN(C(=O)[C@@H](C)[C@@H](O)c1ccc(Cl)cc1)c1ccccc1	none
O=C1N(CC[C@@H](O)c2ccccc2)CCC12CCC(c1ccccc1)CC2 (stereo partly specified)	none
CCc1ccccc1NC(=O)C1CCCN(c2ncccn2)C1 (stereo unspecified)	TTR transcr act 12.1 | HuH7 TTR inh inactive | TTR act confirm inactive
O=[N+]([O-])c1cccc(-c2noc(-c3ccco3)n2)c1	TTR transcr act 11.8 | HuH7 TTR inh 14.6 | TTR act confirm inactive
C[C@H](NS(=O)(=O)c1ccccc1)C(=O)N1CCN(C(c2ccccc2)c2ccccc2)CC1	none
FC(F)(F)c1ccccc1Cn1ccc2ccc(-c3ccc4ccn(Cc5ccccc5)c4c3)cc21	none
CCC(=O)N(c1ccccc1)C1CCN(C(=O)C(Cc2ccccc2)NC(C)=O)CC1 (stereo unspecified)	none
CCCCNS(=O)(=O)/C=C/c1ccccc1CCNC(=O)OC(C)(C)C	none
CN(CC(=O)N1CCCCC1)S(=O)(=O)c1ccc(Cl)cc1	none
O=[N+]([O-])c1cccc(-c2noc3c2-c2nc(Cc4cccc5ccccc45)sc2CC3)c1	TTR transcr act 34 | HuH7 TTR inh inactive | TTR act confirm inactive
CN(CC(=O)NC(=O)Nc1ccccc1F)Cc1ccccc1F	none
CCOc1cc2[nH]c(=S)n(CCC(=O)NCc3ccc(OC)cc3)c(=O)c2cc1OCC	TTR transcr act 25.7 | HuH7 TTR inh inactive | TTR act confirm inactive
CC(C)(C)c1ccc(/C=C(\C#N)C(=O)Nc2ccccn2)cc1	none
CCOC(=O)[C@]12CCCC=C1N(Cc1ccc(OC)cc1)C(=O)[C@@H]2CC(=O)NCc1cccc2ccccc12	none
O=C(NCCO)[C@H](Cc1ccccc1)NC1(C(=O)NCCN2CCOCC2)CCCCC1	none
Cc1cc(C)c(C(=O)N2CCCC(C(=O)c3cc(F)ccc3F)C2)o1 (stereo unspecified)	none
CN(C(=O)[C@@H](C1CC1)[C@@H](O)c1ccc2ccccc2c1)c1ccccc1	none
CCCSc1cc(=O)n(-c2ccccc2)nc1C(=O)O	none
COC(=O)C(CC(=O)CNC(=O)c1ccccc1)NC(=O)c1ccccc1 (stereo unspecified)	none
COC(=O)[C@H]1C[C@]2(C(/C=C(\C)CCC=C(C)C)S(=O)(=O)c3ccccc3)c3ccccc3N[C@H]2N1 (stereo partly specified)	none
O=S(=O)(N/N=C/c1cccc(OC2CSC2)c1)c1ccccc1	none
COc1ccc(C(=S)N2CCCC2)cc1Br	none
CN(C)[C@H]1CCN(c2ccc3c(c2)O[C@@H]2CCN(C2)S3(=O)=O)C1	none
O=C(CCC1CCN(C(=O)c2cc(C(F)(F)F)ccc2Cl)CC1)NC1CC1	TTR transcr act 17 | HuH7 TTR inh inactive | TTR act confirm inactive
Cc1ccc(Cl)cc1NC(=O)CN1CCOCC1	none
COc1cc(CNc2cccc3c2S(=O)(=O)N([C@H](C)c2ccccc2)C[C@@H](COCc2ccccc2)O3)cc(OC)c1OC	none
Cc1ccc(S(=O)(=O)N/N=C/c2cccc(OC3CSC3)c2)cc1	none
CCN1CCN(Cc2ccc(NC(=O)c3ccc(C)c(NC(=O)c4cc(-c5ccc(Br)cc5)n[nH]4)c3)cc2C(F)(F)F)CC1	none
O=C(Nc1ccon1)C12CC3CC(C1)CC(n1cnc([N+](=O)[O-])n1)(C3)C2	none
CCCCOC(=O)CCN1C(=O)/C(=C/c2ccccc2)SC1=S	none
COC(=O)CSc1nnc(-c2ccc(OC)c(OC)c2)o1	none
CC(C)NC(=O)C1(N2C(=O)c3ccccc3C2=O)CCCC1	none
CC(=O)c1cc(-c2ccc([N+](=O)[O-])cc2)c(=O)n2c1CCC2	none
C[C@@H]1CCN(C2CC2)S(=O)(=O)c2c(cccc2N2CCC[C@H]2C)O1	none
CCC[C@H]1[C@@H](OC(=O)NCc2ccc(C)cc2)CC[C@@]23CCCN2C(=O)CCC[C@@H]13	none
C[C@H]1[C@H](c2ccccc2)OC(O)([C@H](Cc2ccccc2)NC(=O)OC(C)(C)C)CN1C (stereo partly specified)	none
CS(=O)(=O)c1ccc(C(=O)N(CCc2ccccc2)Cc2ccccc2)cc1	TTR transcr act 9.7 | HuH7 TTR inh inactive | TTR act confirm inactive
Cc1nnc(SCC(=O)NC23CC4CC(CC(C4)C2)C3)s1	none
COC[C@H]1CCCN1c1cccc2c1S(=O)(=O)N(C1CC1)CCCO2	none
C#CCNC(=O)C[C@H]1C[C@@]2(C(=O)OC)C(=C[C@H](C(C)C)O[C@@H]2C2CC2)N(CCCCCCCC)C1=O	none
Cc1cccc(NS(=O)(=O)c2cc(C(=O)N3CCCC3)ccc2Cl)c1	TTR transcr act 10 | HuH7 TTR inh inactive | TTR act confirm inactive
C=CCN(C)C(C#Cc1ccccc1)c1ccccc1C(F)(F)F (stereo unspecified)	none
C=CCC[C@@H](Cc1ccc(F)cc1)C(=O)OC[C@H](Cc1c[nH]c2ccccc12)NC(=O)[C@@H](CC=C)CC(=O)N[C@H](CO)Cc1ccccc1	none
